Rows were chosen to be rich in hits. Some 0.96% of all compounds tested hit in one or more screens of this group.
V-ATPase pH – regulators of yeast V-ATPase proton pumping, primary screen, pHLuorin cytosolic pH fluorescence; response, % at 10 µM; actives 0.37% (n = 350,000); S. cerevisiae; in the data active means response mostly above about 7.3%, no sharp cut-off; inactive means mostly below about 5.4%; further: actives read high
MIN6 prolif-1 – inducers of MIN6 beta-cell proliferation, primary screen, ATP luminescence, uHTS; actives 0.29% (n = 330,000); MIN6 cells proliferation, ATPlite luminescence, 48 h; cells starved in 0.2% serum; 100% = growth in 10% serum; proliferation, % at 10 µM;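 active means compounds whose signal lies at least 3.5 SD above the mean of all wells on their plate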;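 further: 0% = DMSO-treated cells in low-serum medium and 100% = 10% serum control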
Rtt109 HAT inh – inhibitors of C. albicans Rtt109/Vps75 HAT, primary screen, biochemical, ThioGlo CoA-SH fluorescence, plate reader; purified Rtt109/Vps75, 4 h; AID 540336, 2011; actives 0.16% (n = 330,000); inhibition, % at 34.9 µM;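 active means inhibition of at least 50% in every replicate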
Target sequence (Q5AAJ8 whole entry, looked up): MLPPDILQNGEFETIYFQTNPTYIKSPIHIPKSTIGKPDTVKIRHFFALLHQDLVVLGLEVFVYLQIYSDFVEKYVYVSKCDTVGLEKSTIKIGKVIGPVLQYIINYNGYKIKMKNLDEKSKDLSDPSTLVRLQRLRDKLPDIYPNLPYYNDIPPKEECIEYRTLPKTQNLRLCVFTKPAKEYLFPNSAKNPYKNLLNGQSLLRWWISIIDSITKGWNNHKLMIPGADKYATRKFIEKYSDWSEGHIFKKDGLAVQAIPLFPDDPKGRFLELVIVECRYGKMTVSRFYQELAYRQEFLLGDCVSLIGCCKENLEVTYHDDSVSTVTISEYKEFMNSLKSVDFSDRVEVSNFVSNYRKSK
HDAC3 inhib – HDAC3 deacetylase inhibitors, primary screen, biochemical, fluorescence, cell-free homogeneous; recombinant HDAC3, fluorogenic peptide/trypsin coupled; inhibition, % at 8.3 µM; actives 0.15% (n = 320,000); AID 2718, 2010; Histone deacetylase 3 (Homo sapiens), O15379; in the data active means inhibition above about 26%, passing the limit was not always enough
DAGLB inh – DAGLB lipase inhibitors, primary screen, biochemical, fluorescence, HTS. Diacylglycerol lipase-beta (Homo sapiens), Q8NCG7. HEK293T DAGLB membrane lysate, EnzChek fluorogenic substrate. inhibition, % at 5.17 µM. actives 0.059% (n = 340,000). AID 504411, 2011; in the data active means inhibition above about 34%;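 further: 0% = enzyme with vehicle and 100% = wells lacking enzyme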
MIN6 prolif-2 – inducers of beta-cell proliferation in MIN6, confirmation, MIN6 cells, mouse. 920 tested, under 10 active. proliferation increase, % at 50 µM. ATPlite luminescence, 48 h; cells kept in 0.2% serum; scaled between 0.2% and 10% serum. shares compounds with MIN6 prolif-1;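 active means proliferation increase above 40% at any of the four tested concentrations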
Active calls of the source: *; ? = inconclusive; · = no result shown.

SMILES	V-ATPase pH	MIN6 prolif-1	Rtt109 HAT inh	HDAC3 inhib	DAGLB inh	MIN6 prolif-2
Cc1ccc(N2CC(O)CSC2=Nc2ccccc2)cc1 (stereo not given)	1	·	·	·	-3	·
O=C(OCCCc1cc2ccccc2c(=O)o1)N1CCOCC1	-1	7.8*	-4	1	1	4
COC(=O)c1ccccc1NC(=O)CN1CCOCC1	1	-3	7	5	-2	·
CCCCNC(=S)NNC(=O)c1csc(C)c1CC	3	0.0*	1	0	-2	-2
COC(=O)c1c(NC(=O)COC(=O)c2ccc(O)cc2)sc2c1CCCCC2	·	-6	·	-5	-3	·
COc1ccc(-c2nc3c(c(SCC(=O)N4CCOCC4)n2)COC(C)(C)C3)cc1	1	-3	0	-1	-2	·
CCn1c(Oc2ccc(F)cc2)nc2c1c(=O)n(C)c(=O)n2C	-1	7.3*	0	-5	-2	6
CS(=O)(=O)N(CC(=O)NCCSC1CCCCC1)c1ccc2c(c1)OCO2	24*	-1	0	3	-4	·
C#CCOCCOCCOCCNc1nc(N2CCN(C(=O)C([C@@H](C)O)n3cc([C@@H](N)CCCCN)nn3)CC2)nc(N2CCN(C(=O)[C@H](CO)n3cc([C@@H](N)C(C)C)nn3)CC2)n1 (stereo not given in full)	-1	-2	-2	1	-1	·
COc1ccc(/C=N\NC(=O)CNC(=O)C2COc3ccccc3O2)cc1[N+](=O)[O-] (stereo not given)	-3	14*	6	2	4	-1
Cc1ccc(NC(=O)c2ccc(C)c(S(=O)(=O)N3CCOCC3)c2)nc1	4	13*	-1	0	-2	-3
Cc1ccc(CNc2oc(-c3ccco3)nc2C#N)cc1	-4	0.0*	1	-15	-1	-6
CC(C)c1ccc(NC(=O)C2C3C=CC4(CN(Cc5cccnc5)C(=O)C24)O3)cc1 (stereo not given)	0	1	-1	4	2	·
CCN(C(=O)CN1C(=S)NC(C)(C)CC1C)c1ccc(C)c(C)c1 (stereo not given)	-4	9.3*	2	-6	-2	-2
S=C1NCCc2ccccc2C1c1ccccc1Cl (stereo not given)	-3	5.3*	6	-2	2	-6
O=C(c1ccc2nc(-c3ccco3)c(-c3ccco3)nc2c1)N1CCN(c2ncccn2)CC1	-3	-1	-3	-4	3	·
O=C(CCS(=O)(=O)c1ccc(F)cc1)N1CCN(c2ccccc2)CC1	0	0	-6	0	3	·
C=CCN1C(=O)/C(=C2/Sc3ccc(OC)cc3N2C)SC1=Nc1cccc(O)c1	2	-2	-2	3	4	·
Nc1nc(N)nc(-c2cc(O)ccc2O)n1	1	3	0	?	3	·
COc1ccc(-c2csc(NC(=O)CN3C(=O)C4CC=CCC4C3=O)n2)cc1 (stereo not given)	1	-3	2	5	-2	·
Cc1ccc(NC(=O)CN(C)C(=O)CNC(=O)c2cccs2)cc1	2	12*	0	1	-4	-3
Cc1ccc(C)c(S(=O)(=O)NC2CCS(=O)(=O)C2)c1 (stereo not given)	0	12*	-2	-13	0	-2
CCCCCCC(=O)N(O)C1CC(=O)N(c2ccc(Cl)cc2)C1=O (stereo not given)	1	-4	-4	63*	-8	·
CCCCN1C(=O)/C(=C/C=C2\Oc3ccccc3N2CC)SC1=S	4	·	8	·	-50	·
CCN(CC)c1ccc(N=Cc2cc(Br)ccc2O)cc1	3	-6	59*	-8	10	·
SMILES	V-ATPase pH	MIN6 prolif-1	Rtt109 HAT inh	HDAC3 inhib	DAGLB inh	MIN6 prolif-2
COc1ccc(NC(=O)CS(=O)c2ccc(F)cc2)cc1 (stereo not given)	-2	12*	3	0	1	-1
Cc1ccc(C)c(OCCC(=O)OCC(=O)NC(=O)NC2CCCC2)c1	-2	0	-5	-3	-3	·
CCCc1nc(Cl)c(C#N)c2c1CCCC2	-3	9.0*	-3	-4	-4	7
CCc1sc(C(=O)Nc2ncccc2C)cc1C	-4	-1	-1	5	0	·
Cc1ccc(CNC(=O)CCCCCNC(=O)N2CCn3c2nc2ccccc23)cc1	0	5	-2	0	-3	·
Cc1c(NC(=O)C(C)OC(=O)CCc2c[nH]c3ccccc23)c(=O)n(-c2ccccc2)n1C (stereo not given)	8	12*	0	3	0	0
Cc1ccnc(SCC(=O)Nc2sc3c(c2C#N)CCC(C(C)(C)C)C3)n1 (stereo not given)	2	-6	-3	-8	-2	·
COc1ccc(C)c(-n2c(=O)n(Cc3ccccc3)c(=O)c3[nH]cnc32)c1	-2	1	·	·	·	·
CCOC(=O)c1c(-c2cccs2)csc1NC(C)=O	1	13*	0	-2	-9	-6
Cn1c2c(c(=O)c3ccccc31)CCC(C)(C)O2	-2	0	-5	-1	-3	·
COc1cc(/C=N\NC(=O)OC(C)(C)C)ccc1OC(=O)c1ccco1	-1	-3	9	2	·	·
Cc1ccc(Nc2nc(N/N=C/c3c[nH]c4ccccc34)nc(N3CCOCC3)n2)cc1	4	-3	2	26*	1	·
O=C(Nc1ccccc1Br)c1cccc2ccccc12	-2	8.7*	·	-9	·	-3
CCOC(=O)CSc1nc2c(c(=O)[nH]c(=O)n2C)n1CCc1ccccc1	-3	-3	6	-70	0	·
C/C(=N\NS(=O)(=O)c1ccc(C)cc1)c1cc2ccccc2oc1=O	4	8.4*	-6	4	4	-4
Fc1ccccc1Cc1noc(CN2CCC(OCc3cccnc3)CC2)n1	-1	7.7*	-1	1	·	-3
CC(C)(CN1CCc2ccccc2C1)NS(=O)(=O)c1ccccc1	1	7.7*	·	-5	-6	-6
c1ccc(Cn2nnnc2CN2CCCC2)cc1	1	4.8*	2	·	-1	2
COc1ccc(CCN2C(=O)C3C4CC(C5C(C(=O)O)=NOC45)C3C2=O)cc1OC (stereo not given)	0	0	5	-1	-6	·
CCOc1ccccc1NC(=O)COC(=O)/C=C/c1ccc(OC)c(OC)c1	-2	1	4	?	-12	·
OC(c1ccc(Cl)cc1)c1nccc2ccccc12 (stereo not given)	0	5.5*	4	2	-4	-6
COc1c2ccccc2c(OC)c2ccccc12	-3	-3	6	-1	-2	·

Bioassay records: PubChem BioAssay, several laboratories
